Rows were chosen to be rich in hits. Some 6.8% of all compounds tested hit in one or more screens of this group.
Pf Dd2 growth: P. falciparum Dd2 growth inhibition; SYBR Green, 72 h; hits give low values; AID 1159554; activity change, % at 10 µM; 2.3% of 94,000 active; in the data active = activity change below about -80%; inconclusive = no clear call, values can overlap the other calls
C diff HTS: inhibitors of Clostridium difficile growth | Clostridium difficile clinical isolate growth, OD600, 24 h; hits give low values | growth activity, negative = inhibition, % at 16 µg/mL (by protocol) | 0.25% of 86,000 active | AID 1259249;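 active = mean growth activity at or below -80% and every replicate also at or below -80%; inconclusive = mean at or below -80% but some replicate above -80%; inactive = mean growth activity above -80%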;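 note: 0% = DMSO wells and -100% = levofloxacin 16 µg/mL wells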
T cruzi growth-1: inhibitors of T. cruzi proliferation; inhibition, % at 8.34 µM; 5.9% of 77,000 active; AID 624255; T. cruzi beta-gal in NIH3T3, GalScreen luminescence, 90 h;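 active = mean inhibition above about 93%, with at least 55% of replicates each passing it, limit read from the data, passing the limit was not always enough; inconclusive = only one of those two conditions holds; inactive = neither condition holds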
T cruzi growth-2: blocks T. cruzi growth in NIH3T3 host cells | shares compounds with T cruzi growth-1 | AID 651739 | 72% of 5,600 active | inhibition, % at 8.35 µM | T. cruzi beta-gal in NIH3T3, GalScreen luminescence, 90 h;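 active = mean replicate inhibition above about 95% and at least 55% of replicates individually reaching it, limit read from the data; inconclusive = only one of the two criteria is met; inactive = neither criterion is met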
T cruzi growth-3: Trypanosoma cruzi proliferation inhibition; shares compounds with T cruzi growth-1; T. cruzi beta-gal in NIH3T3, GalScreen luminescence, 90 h; inhibition, % at 2.09 µM; 21% of 5,600 active;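 active = mean inhibition above about 95%, with at least 55% of replicates also reaching it, limit read from the data; inconclusive = meets just one of the two conditions; inactive = meets neither condition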;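 note: plate controls were neutral control median for no effect and positive control median for full effect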
NIH3T3 tox: kills mouse NIH/3T3 fibroblasts; shares compounds with T cruzi growth-1; AID 651742; 14% of 5,600 active; NIH/3T3 viability, CellTiter-Glo ATP luminescence, 90 h; cytotoxicity (signal decrease), % at 8.35 µM;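 active = mean signal decrease across replicates above about 35% based on untreated-well scatter, with enough replicates individually passing, limit read from the data; inconclusive = no rule stated though some were filed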;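 note: 0% = median of neutral control wells and 100% = median of positive control wells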
3T3 cytotox 2: NIH/3T3 (mouse) viability loss. AID 651744. 56% of 5,600 active. inhibition, % at 24.9 µM. NIH/3T3 viability, CellTiter-Glo ATP luminescence, 90 h. shares compounds with T cruzi growth-1;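 active = mean loss of cell viability signal at or above a set limit, and enough replicates individually reaching it; inconclusive = meets only the mean limit or only the replicate share; inactive = meets neither condition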;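 note: 0% = median of neutral control wells and 100% = median of positive control wells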
An asterisk follows results filed as active; u = inconclusive; x = no result shown.

SMILES	Pf Dd2 growth	C diff HTS	T cruzi growth-1	T cruzi growth-2	T cruzi growth-3	NIH3T3 tox	3T3 cytotox 2
CN1CCN(C(=O)C[C@@H]2CC[C@H]3[C@@H](COC[C@H](O)CN3C(=O)Nc3cc(Cl)cc(Cl)c3)O2)CC1	2	x	14	x	x	x	x
O=C(NC[C@@H]1N[C@@H](CO)[C@H]1c1ccc(-c2ccccc2F)cc1)c1ccccc1	-12	27	109*	107*	34	5	104*
O=C(NC1CCCC1)N1CCCCN2[C@H](CO)[C@@H](c3ccc(-c4cccnc4)cc3)[C@H]2C1	-19	-9	29	x	x	x	x
C[C@@H]1CN([C@H](C)CO)C(=O)Cc2cc(NC(=O)Cn3cnnn3)ccc2O[C@H]1CN(C)S(=O)(=O)c1ccccc1	-6	-5	18	x	x	x	x
C[C@@H]1CN([C@H](C)CO)C(=O)c2cc(NC(=O)Nc3ccc(C(F)(F)F)cc3)ccc2O[C@@H](C)CCCCO[C@@H]1CN(C)CC1CCCCC1	-64	-63	u	u	112*	118*	105*
Cc1ccccc1-c1ccc([C@H]2[C@@H](CO)N3CCCCN(C(=O)Nc4ccccc4)C[C@@H]23)cc1	14	-9	-6	x	x	x	x
C[C@@H]1CCCCO[C@H](CN(C)S(=O)(=O)c2ccc(Cl)cc2)[C@H](C)CN([C@H](C)CO)C(=O)c2cc(NC(=O)Cc3ccccc3)ccc2O1	-74	5	117*	110*	105*	-9	-8
CCc1csc(N2[C@H](CO)[C@@H](c3ccc(-c4ccc(F)cc4)cc3)[C@@H]2C#N)n1	2	8	103*	102*	53	18	103*
O=C(c1ccc(F)cc1)N1CCCCN2[C@H](CO)[C@@H](c3ccc(-c4ccccc4)cc3)[C@H]2C1	-7	5	-21	x	x	x	x
CO[C@H](CN(C)S(=O)(=O)c1ccc(Cl)cc1)[C@H](C)CN(Cc1ccccc1Cl)[C@H](C)CO	-57	x	106*	111*	26	33	107*
CO[C@H]1CN(C)C(=O)c2ccc(NC(=O)NC(C)C)cc2OC[C@H](C)N(C)C[C@H]1C	51	x	-23	x	x	x	x
COc1ccc(S(=O)(=O)N2CC3(CN(C(=O)CN(C)C)[C@@H](CO)c4c3c3ccc(OC)cc3n4C)C2)cc1	-67	-6	x	x	x	x	x
C[C@@H]1CN([C@@H](C)CO)S(=O)(=O)c2ccc(C3=CCCC3)cc2O[C@H]1CN(C)S(=O)(=O)c1ccc(F)cc1	-59	0	116*	97*	99*	27	27*
CC(=O)N(C)C[C@H]1Oc2ncc(C#Cc3ccccc3F)cc2C(=O)N([C@@H](C)CO)C[C@@H]1C	-2	-10	-38	x	x	x	x
C/C=C/c1ccc2c(c1)O[C@@H](CN(C)C(=O)c1ccccc1)[C@@H](C)CN([C@@H](C)CO)S2(=O)=O	-3	5	x	x	x	x	x
COCC(=O)N1CCCCN2[C@@H](CO)[C@H](c3ccc(-c4ccc(OC)cc4)cc3)[C@@H]2C1	24	-4	104*	72	52	18	19
COc1cccc(NC(=O)N(C)C[C@H]2Oc3ncc(C#Cc4cccnc4)cc3C(=O)N([C@H](C)CO)C[C@H]2C)c1	-10	1	6	x	x	x	x
COCCNC[C@H]1[C@H](c2ccccc2)[C@H](CO)N1c1nc(C)c(C)s1	-25	7	92	x	x	x	x
CC(=O)N1C[C@@H]2[C@H](c3ccccc31)[C@H](CO)N2C(=O)CC1CC1	9	-1	12	x	x	x	x
O=C(C[C@H]1C=C[C@H](NC(=O)CN2CCOCC2)[C@H](CO)O1)NC1CCC1	6	1	x	x	x	x	x
C[C@H](CO)N1C[C@H](C)[C@H](CN(C)C(=O)C2CCCCC2)Oc2ncc(/C=C/c3ccccc3)cc2C1=O	u	-6	85	x	x	x	x
CN(C)C(=O)c1ccc(-c2ccc3c(c2)[C@@H]2[C@@H](CCN2C(=O)c2ccc4c(c2)OCO4)[C@@H](CO)N3)cc1	-9	-19	100*	109*	61	2	1
O=C(C[C@@H]1C=C[C@@H](NC(=O)c2ccccc2)[C@H](CO)O1)NCc1ccncn1	14	x	-35	x	x	x	x
COc1ccc(NC(=O)N(C)C[C@H]2Oc3ccc(NS(=O)(=O)c4cccs4)cc3C(=O)N([C@H](C)CO)C[C@H]2C)cc1	25	x	-9	x	x	x	x
C[C@@H]1CCCCO[C@@H](CN(C)Cc2ccc(C(F)(F)F)cc2)[C@@H](C)CN([C@H](C)CO)C(=O)c2cc(NS(=O)(=O)c3ccc(Cl)cc3)ccc2O1	-8	-2	108*	95*	110*	25	102*
SMILES	Pf Dd2 growth	C diff HTS	T cruzi growth-1	T cruzi growth-2	T cruzi growth-3	NIH3T3 tox	3T3 cytotox 2
CCCC(=O)Nc1ccc2c(c1)C(=O)N(C)C[C@@H](OC)[C@H](C)CN(Cc1cncnc1)[C@@H](C)CO2	21	2	14	x	x	x	x
O=C(NCC[C@@H]1CC[C@H](NC(=O)C2CCCC2)[C@H](CO)O1)c1cnccn1	-11	-3	x	x	x	x	x
COc1ccc(CN(C)C[C@H]2OCCCC[C@H](C)Oc3ccc(NC(=O)Nc4ccc(OC)cc4)cc3C(=O)N([C@H](C)CO)C[C@@H]2C)cc1	-1	x	42	x	x	x	x
COC(=O)c1ccc(CN2CC(=O)N3[C@H](C2)[C@@H](c2ccc(-c4ccccc4F)cc2)[C@@H]3CO)cc1	-3	3	x	x	x	x	x
C[C@@H]1CCCCO[C@H](CN(C)S(=O)(=O)c2ccc(Cl)cc2)[C@H](C)CN([C@H](C)CO)C(=O)c2cc(NS(=O)(=O)c3cccs3)ccc2O1	x	-12	112*	106*	96*	4	-29
CC(C)CC#Cc1ccc2c(c1)O[C@@H](CN(C)Cc1ccccn1)[C@@H](C)CN([C@H](C)CO)S2(=O)=O	-17	-10	109*	106*	52	-7	104*
C[C@@H]1CN([C@@H](C)CO)S(=O)(=O)c2ccc(/C=C/c3ccccc3)cc2O[C@H]1CN(C)C(=O)c1ccccc1	-78	5	127*	110*	74	55*	85*
C[C@@H]1CN([C@@H](C)CO)C(=O)Cc2cc(NS(=O)(=O)c3ccc(F)cc3)ccc2O[C@H]1CN(C)CC1CCCCC1	-18	-1	106*	112*	54	6	103*
O=C(C1CC1)N1CC(=O)N2[C@H](C1)[C@H](c1ccc(Br)cc1)[C@@H]2CO	8	-8	x	x	x	x	x
COc1ccccc1CN1CC[C@@H]2[C@H]1c1cc(C#Cc3ccccc3)ccc1N[C@@H]2CO	-32	-72	-10	x	x	x	x
C[C@@H]1CN([C@H](C)CO)C(=O)c2cc(NC(=O)Nc3ccccc3)ccc2O[C@@H]1CN(C)S(=O)(=O)c1ccc(F)cc1	24	1	47	x	x	x	x
O=C(C[C@@H]1CC[C@@H]2[C@H](COC[C@@H](O)CN2Cc2ccccc2)O1)N[C@@H]1CCN(Cc2ccccc2)C1	-46	21	u	u	80	-23	4

Assay outcomes (PubChem)
